# In the OligoGym collection:
# Target: TEAD3
# Assay: pooled miR-30 sensor sort-seq; sequence = guide strand
# Settings: shRNA
# Also: reference of the scale not given here.
row,Sequence,sensor-assay potency score (higher = more potent)
1,TACTCCCGCACCTTCTTCCGAG,-0.896
2,TTCTCTACCACCTGTTTGCCAA,-0.68
3,TTCTCGTCCGAGTCTTCCCCGT,-0.997
4,TATAGCGTGCAATCAACTCATT,-1.09
5,TCTGACAGGATGATCTTCCGCC,0.971
6,TTGATCATGTACTCGCACATGG,0.181
7,TTTGCCAAAGGAGCACACCTTG,-1.16
8,TTGAGGTCGGCCCAGAACTTGA,-1.66
9,TTTAATATAGCGTGCAATCAAC,-1.47
10,TATGCAAACAGTGAGGACCTTC,-0.217

# Target: TECPR1
# Assay: as above
# Settings: shRNA
row,Sequence,sensor-assay potency score (higher = more potent)
1,TTCCACTTCTTGTCTTTCGTGT,0.613
2,TGTGGTACCAGCAGTCACCGGC,0.193
3,TATGAGGCAGGGAAGTCGCTGG,-0.217
4,TAGATGTTACTGGTGCTGCTGG,-0.642
5,TTGTCTTTCGTGTAGGTGGCGG,-0.464
6,TTGAGGTCAATATTGGTCCAGG,-0.869
7,TCACCAACCATCTCAATCCAAC,-1.66
8,TTCCACGGTATCTTCTGCGGTC,-0.344
9,TTCTTGTCTTTCGTGTAGGTGG,-0.581
10,TTGGTCTCGTTCAGCACTGGGA,-0.998
11,TTGTTGGACACGTGCTCCCAGC,-1.68

# Target: TEF
# Assay: as above
# Settings: shRNA
row,Sequence,sensor-assay potency score (higher = more potent)
1,TTCTTCTTGCGTCTTGTCCAGT,-0.866
2,TCATCCTTCTGCTCGTCGGGGA,0.16
3,TTGCGTCTTGTCCAGTACTTTT,-1.72
4,TAGCTCTGCTACAGGCAGCAGC,-0.912
5,TACTTGGACACGATGGTCTTGC,-0.169
6,TTGTCCAGTACTTTTCATCCTT,0.089
7,TTTAGCTGCCACGTTGTTCTTC,-0.221
8,TAGACTAGGTGTCTTGCCCTGC,-0.327
9,TTGGTGACTCTAGACTAGGTGT,0.324
10,TATGGGATGGTCTTGTCCCAGA,-1.26

# Target: TELO2
# Assay: as above
# Settings: shRNA
row,Sequence,sensor-assay potency score (higher = more potent)
1,AAACTCATCATCGCTGTCCAGG,-1.32
2,TTGGAGAGAGTCCACAACCGCC,-1.23
3,TTCATCAGCCGGAAGCTGGGGC,0.0431
4,TGTAAGAACAGAAGCTTCTGGG,0.738
5,ATCATCGCTGTCCAGGTCCGAG,-1.37
6,TAGTTGAGGGCATAGAACTGTG,-0.752
7,TTTCTCAGCCACGTCCGCCAGC,-1.03
8,TTGCCCAGCAGCGTCTCCCGGA,-1.12
9,TCCATCAGCACTGCCAGCCGGC,-1.21
